# Results filed as inconclusive are left out. Activity calls are given as the source filed them. Rule as the data show it, unless noted: active = inhibition above about 80%; inactive = the rest.
# How the values were obtained:
# [1] = protection against mutant huntingtin cytotoxicity, PC12 cells, LDH release (AID 1610); conditions: PC12 mutant huntingtin toxicity, final LDH at 4 uM, stronger effect = lower value
# [2] = inhibitors of Cryptococcus chitosan production, flow cytometry, Cibacron Brilliant Red staining (AID 1347148; call rule not given here;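 also: compound exposure lasted three days at 37 degrees C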); conditions: Cryptococcus neoformans chitosan, stronger effect = lower value; at 10 µM unless noted
# [3] = target: ATP-dependent translocase ABCB1 (Homo sapiens) (UniProt P08183); assay: MDR1 (ABCB1) efflux transporter inhibition, cell-based (AID 377; in the data active = fluorescence slope change above about 50%); conditions: MDR1-expressing cells, fluorescent substrate accumulation slope; stronger effect = higher value; concentration not given here
# Chain of ATP-dependent translocase ABCB1 (Homo sapiens) (P08183 whole entry, looked up): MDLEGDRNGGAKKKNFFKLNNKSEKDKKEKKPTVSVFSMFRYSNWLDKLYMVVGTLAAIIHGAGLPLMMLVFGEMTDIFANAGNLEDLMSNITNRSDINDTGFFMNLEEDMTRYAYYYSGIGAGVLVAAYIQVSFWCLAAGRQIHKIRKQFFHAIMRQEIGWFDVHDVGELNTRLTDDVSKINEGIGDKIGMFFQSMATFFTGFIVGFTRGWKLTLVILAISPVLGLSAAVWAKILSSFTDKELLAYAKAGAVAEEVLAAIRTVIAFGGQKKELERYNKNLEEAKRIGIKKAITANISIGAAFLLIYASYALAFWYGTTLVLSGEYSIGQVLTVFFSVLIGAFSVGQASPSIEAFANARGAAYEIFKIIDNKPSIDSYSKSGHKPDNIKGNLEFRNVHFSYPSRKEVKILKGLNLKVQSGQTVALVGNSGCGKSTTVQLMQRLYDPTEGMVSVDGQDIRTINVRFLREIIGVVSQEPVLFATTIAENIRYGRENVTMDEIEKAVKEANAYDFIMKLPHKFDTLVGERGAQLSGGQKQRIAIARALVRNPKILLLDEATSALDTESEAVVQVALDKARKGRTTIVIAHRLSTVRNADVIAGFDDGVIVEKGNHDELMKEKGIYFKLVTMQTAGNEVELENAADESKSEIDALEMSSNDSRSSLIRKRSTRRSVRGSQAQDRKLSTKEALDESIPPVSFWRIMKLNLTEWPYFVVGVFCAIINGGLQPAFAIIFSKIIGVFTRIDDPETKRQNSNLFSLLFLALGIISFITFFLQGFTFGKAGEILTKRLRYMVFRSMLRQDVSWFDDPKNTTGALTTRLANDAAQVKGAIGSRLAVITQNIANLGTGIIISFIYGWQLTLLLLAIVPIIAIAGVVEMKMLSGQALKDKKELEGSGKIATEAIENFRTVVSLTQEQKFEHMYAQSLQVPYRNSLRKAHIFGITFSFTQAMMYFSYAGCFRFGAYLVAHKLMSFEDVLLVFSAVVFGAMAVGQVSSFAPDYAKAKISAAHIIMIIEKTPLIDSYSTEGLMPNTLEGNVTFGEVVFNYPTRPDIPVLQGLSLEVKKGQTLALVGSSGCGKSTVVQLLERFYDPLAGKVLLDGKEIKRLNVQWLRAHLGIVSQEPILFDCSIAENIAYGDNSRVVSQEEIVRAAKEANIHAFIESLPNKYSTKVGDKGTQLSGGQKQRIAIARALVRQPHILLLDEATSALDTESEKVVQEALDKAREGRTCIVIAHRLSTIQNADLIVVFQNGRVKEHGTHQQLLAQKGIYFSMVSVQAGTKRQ
# [4] = LFS_MB_P medulloblastoma growth inhibition, cell-based, chromothripsis tumors, cisplatin or BGB combos (AID 1671449); conditions: LFS_MB_P medulloblastoma cells;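 also: cells exposed for 96 hours; 0% = vehicle DMSO and 100% = killing by high DMSO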
# [5] = HDN33 neuroblastoma growth inhibition, cell-based, chromothripsis tumors, cisplatin or BGB combos (AID 1671450); conditions: HDN33 neuroblastoma cells, stronger effect = higher value;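 also: cells exposed to compound for four days; 0% = vehicle DMSO and 100% = cell killing by high DMSO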
# [6] = ICB984 medulloblastoma cell growth inhibition, synergistic combos for chromothripsis tumors, cisplatin or BGB combos (AID 1671451; call rule not given here;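 also: cells exposed for 96 hours before readout; 0% = vehicle DMSO and 100% = killing by high DMSO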); conditions: ICB984 medulloblastoma cells, drug combinations, stronger effect = higher value
# [7] = LFS_MB_1R medulloblastoma cell growth inhibition, synergistic combos for chromothripsis tumors, cisplatin or BGB combos (AID 1671452); conditions: LFS_MB_1R medulloblastoma cells, stronger effect = higher value;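 also: cells exposed for 96 hours before readout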
# [8] = HTB85 osteosarcoma cell growth inhibition, synergistic combos for chromothripsis tumors, BGB or cisplatin IC20 combos (AID 1671453); conditions: HTB85 osteosarcoma cells, drug combinations, stronger effect = higher value;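 also: cells exposed for 96 hours before readout; 0% = vehicle DMSO and 100% = high DMSO killing control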
# [9] = CRL2098 osteosarcoma cell growth inhibition, synergistic combos for chromothripsis tumors, BGB or cisplatin IC20 combos (AID 1671454); conditions: CRL2098 osteosarcoma cells, drug combinations, stronger effect = higher value;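 also: cells exposed for 96 h before readout; 0% = vehicle DMSO and 100% = killing by high DMSO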
# [10] = HD-MB03 medulloblastoma cell growth inhibition, synergistic combos for chromothripsis tumors, BGB or cisplatin IC20 combos (AID 1671455; in the data active = inhibition above about 83%;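 also: 0% = vehicle DMSO and 100% = high DMSO as cytotoxic control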); conditions: HD-MB03 medulloblastoma cells, stronger effect = higher value
# [11] = UWB1.289 ovarian carcinoma cell growth inhibition, synergistic combos for chromothripsis tumors, BGB or cisplatin combos (AID 1671456); conditions: UWB1.289 ovarian carcinoma cells, stronger effect = higher value;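 also: cells exposed to compound for four days; 0% = vehicle DMSO and 100% = killing by high DMSO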
# [12] = LFS_MB_2R medulloblastoma cell growth inhibition, synergistic combos for chromothripsis tumors, cisplatin combos (AID 1671457); conditions: LFS_MB_2R medulloblastoma cells, stronger effect = higher value;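 also: cells exposed to compound for four days before readout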
# [13] = MDA-MB-436 breast carcinoma cell growth inhibition, synergistic combos for chromothripsis tumors, BGB or cisplatin combos (AID 1671458; call rule not given here;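 also: cells exposed for 96 hours; 0% = vehicle DMSO and 100% = killing by high DMSO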); conditions: MDA-MB-436 breast carcinoma growth inhibition, drug combinations, stronger effect = higher value
# [14] = UWB1.289_BRCA1 ovarian cancer growth, cell-based, BGB or cisplatin combinations (AID 1671459); conditions: UWB1.289 BRCA1 ovarian carcinoma, drug combinations, stronger effect = higher value
# [15] = human astrocyte viability loss, single and combined drugs, cytotoxicity control for chromothriptic childhood tumor combination screen, cell-based, BGB or cisplatin IC20 combos (AID 1671460); conditions: Human astrocytes, drug combinations, stronger effect = higher value;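 also: cells exposed to compounds for 96 hours before viability readout; 0% = vehicle and 100% = killing control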
# [16] = growth inhibition of BT084 medulloblastoma cells, cell-based, ICGC_MB145, cisplatin and BGB IC40 combos (AID 1671461); conditions: drug combinations, stronger effect = higher value;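 also: cells exposed to drugs for 96 hours; 0% = vehicle DMSO and 100% = high DMSO full killing control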
# [17] = growth inhibition of RCMB18 medulloblastoma cells, cell-based, cisplatin and BGB IC40 combos (AID 1671462); conditions: stronger effect = higher value;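 also: cells exposed to compound for four days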
# [18] = growth inhibition of CRL1545 osteosarcoma cells, cell-based, cisplatin and BGB IC20 combos (AID 1671464); conditions: stronger effect = higher value;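 also: cells exposed to compound for 96 hours before readout; 0% = vehicle DMSO and 100% = high DMSO killing control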
# [19] = inhibitors of polyQ aggregate elongation, biochemical, solid-phase synthetic aggregates, QA3 (AID 1585; call rule not given here); conditions: biotin-polyQ incorporation; EC50: measured here: elongation inhibition potency; inhibition: at 100 µM, stronger effect = higher value
# [20] = protection of motor neurons from glutamate death, cell-based, TUNEL DNA degradation staining, MNGlu (AID 1594; call rule not given here); conditions: glutamate-induced death, at 1 µM, stronger effect = higher value
# [21] = measured here: combination with BGB IC40, at 0.05 µM
# [22] = measured here: with BGB IC20 combination, at 0.5 µM
# [23] = measured here: with cisplatin IC20 combination, at 0.5 µM
# [24] = measured here: combination with cisplatin, at 0.5 µM
# [25] = measured here: combination with cisplatin, at 5 µM
structure (smiles),measurement,setting,value
CO[C@@]12[C@@H]3NC3CN1C1=C(C(=O)C(N)=C(C)C1=O)[C@@H]2COC(N)=O (some centres not stated),normalised LDH release,[1],0.873
same,fold fluorescence,[2],4.49 [at 149.6 µM] (inactive)
CCC(NC(C)C)C(O)c1ccc(O)c(O)c1 (configuration not stated),fluorescence slope change,[3],50.8% (active)
c1ccc(C2CN3CCSC3=N2)cc1 (configuration not stated),fluorescence slope change,[3],29.7% (inactive)
C[C@@H]1CC2C3CCC4=CC(=O)C=C[C@]4(C)[C@@]3(F)[C@@H](O)C[C@]2(C)[C@@]1(O)C(=O)CO (some centres not stated),fold fluorescence,[2],10.5 [at 127.4 µM] (inactive)
O=C(O)c1ccccc1Nc1ccccc1,fold fluorescence,[2],3.75 [at 234.5 µM] (inactive)
COC1CC2CCC(C)C(O)(O2)C(=O)C(=O)N2CCCCC2C(=O)OC(C(C)CC2CCC(O)C(OC)C2)CC(=O)C(C)/C=C(\C)C(O)C(OC)C(=O)C(C)CC(C)/C=C/C=C/C=C/1C (configuration not stated),fold fluorescence,[2],6.13 [at 54.7 µM] (inactive)
COc1cccc2c1C(=O)c1c(O)c3c(c(O)c1C2=O)C[C@@](O)(C(=O)CO)C[C@@H]3OC1C[C@H](N)[C@H](O)[C@H](C)O1 (some centres not stated),fold fluorescence,[2],5.77 [at 92 µM] (inactive)
O=C(Nc1ccccc1)c1ccccc1O,inhibition,"[4]; at 0.5 µM, stronger effect = higher value",-6.1% (inactive)
same,inhibition,"[4]; measured here: combination with BGB IC20, at 0.005 µM",6.63%
same,inhibition,"[4]; measured here: combination with BGB IC40, at 0.005 µM",36%
same,inhibition,[4]; [21],-10.8%
same,inhibition,"[4]; measured here: combination with cisplatin, at 0.5 µM, stronger effect = higher value",-0.1%
same,inhibition,"[4]; measured here: combination with cisplatin, at 5 µM, stronger effect = higher value",3.47%
same,inhibition,"[5]; BGB combo, at 5 µM",22.1%
same,inhibition,[5]; at 0.5 µM,6.53% (inactive)
same,inhibition,"[5]; cisplatin combo, at 5 µM",16.8%
same,inhibition,[5]; [22],4%
same,inhibition,[5]; [23],11.1%
same,inhibition,"[5]; single agent, at 5 µM",27.8%
same,inhibition,"[6]; BGB IC20 combo, at 0.005 µM",-13.9%
same,inhibition,"[6]; BGB IC40 combo, at 0.005 µM",-1.37%
same,inhibition,"[6]; BGB IC40 combo, at 0.05 µM",0.369%
same,inhibition,[6]; at 0.5 µM,-10.1% (inactive)
same,inhibition,"[6]; cisplatin combo, at 0.05 µM",0.369%
same,inhibition,"[6]; cisplatin combo, at 0.5 µM",-23.4%
same,inhibition,"[6]; cisplatin combo, at 5 µM",-15.5%
same,inhibition,"[6]; measured here: 5 uM single agent, at 5 µM",19.2%
same,inhibition,[7]; at 0.5 µM,-12.4% (inactive)
same,inhibition,[7]; [21],-23.1%
same,inhibition,[7]; [24],-15.5%
same,inhibition,[7]; [25],13.9%
same,inhibition,[8]; at 0.5 µM,1.9% (inactive)
same,inhibition,"[8]; measured here: with BGB IC20, at 0.5 µM",-7.23%
same,inhibition,"[8]; measured here: with BGB IC20, at 5 µM",16.9%
same,inhibition,"[8]; measured here: with cisplatin IC20, at 0.5 µM",3.88%
same,inhibition,"[8]; measured here: with cisplatin IC20, at 5 µM",16.9%
same,inhibition,"[8]; single agent, at 5 µM",20.7%
same,inhibition,[9]; at 0.5 µM,-8.88% (inactive)
same,inhibition,"[9]; measured here: combination with BGB at IC20, at 0.5 µM",-7.52%
same,inhibition,"[9]; measured here: combination with cisplatin at IC20, at 0.5 µM",4.38%
same,inhibition,[10]; at 0.5 µM,-0.28% (inactive)
same,inhibition,"[10]; measured here: combo with BGB at IC20, at 0.5 µM",1.59%
same,inhibition,"[10]; measured here: combo with cisplatin at IC20, at 0.5 µM",-2.6%
same,inhibition,[11]; at 0.5 µM,10.7% (inactive)
same,inhibition,"[11]; measured here: inhibition with BGB combination, at 0.05 µM",0.707%
same,inhibition,"[11]; measured here: inhibition with cisplatin combination, at 0.05 µM",-5.75%
same,inhibition,[12]; at 0.5 µM,6.25% (inactive)
same,inhibition,[12]; [24],7.79%
same,inhibition,[12]; [25],26.7%
same,inhibition,[13]; at 0.5 µM,-7.25% (inactive)
same,inhibition,"[13]; measured here: BGB combination, at 0.5 µM",-6.93%
same,inhibition,"[13]; measured here: BGB combination, at 5 µM",9.41%
same,inhibition,"[13]; measured here: cisplatin combination, at 0.5 µM",-18%
same,inhibition,"[13]; measured here: cisplatin combination, at 5 µM",28.1%
same,inhibition,"[14]; BGB combination, concentration series, at 5 µM",20.8%
same,inhibition,[14]; at 0.5 µM,4.85% (inactive)
same,inhibition,"[14]; cisplatin combination, concentration series, at 5 µM",20.1%
same,inhibition,[15]; at 0.5 µM,6.87% (inactive)
same,inhibition,"[15]; measured here: combo with BGB IC20, at 0.5 µM",7.24%
same,inhibition,"[15]; measured here: combo with cisplatin IC20, at 0.5 µM",10.9%
same,inhibition,[16]; at 0.5 µM,1.08% (inactive)
same,inhibition,"[16]; cisplatin combination, at 0.5 µM",7.73%
same,inhibition,"[16]; cisplatin combination, at 5 µM",-4.41%
same,inhibition,"[16]; measured here: BGB IC40 combination 0.05 uM, at 0.05 µM",23%
same,inhibition,"[16]; single agent, at 5 µM",16.7%
same,inhibition,[17]; at 0.5 µM,11.8% (inactive)
same,inhibition,"[17]; cisplatin combo, at 5 µM",41.7%
same,inhibition,"[17]; measured here: BGB IC40 combination, at 0.05 µM",-1.52%
same,inhibition,[17]; [24],26.1%
same,inhibition,"[17]; single agent, at 5 µM",5.55%
same,inhibition,[18]; at 0.5 µM,-2.83% (inactive)
same,inhibition,[18]; [22],17.8%
same,inhibition,[18]; [23],-13.1%
same,inhibition,"[18]; single agent, at 0.05 µM",12.8%
same,inhibition,"[18]; single agent, at 5 µM",42.5%
O=C(O)Cc1cc(I)c(Oc2ccc(O)c(I)c2)c(I)c1,fluorescence slope change,[3],75.2% (active)
CCC[C@@H]1C[C@@H](C(=O)N[C@@H](C2O[C@H](SC)[C@H](O)[C@@H](O)[C@H]2O)[C@H](C)Cl)N(C)C1 (some centres not stated),fluorescence slope change,[3],138% (active)
CO/N=C(/C(=O)N[C@@H]1C(=O)N2C(C(=O)O)=C(COC(C)=O)CS[C@H]12)c1csc(N)n1,normalised LDH release,[1],0.958
C#C[C@]1(O)CCC2C3CCc4cc(O)ccc4C3CC[C@@]21C (some centres not stated),EC50,[19],129 µM
same,inhibition,[19],58.5% (active)
CC1(C)O[C@@H]2CC3C4C[C@H](F)C5=CC(=O)C=CC5(C)C4C(O)CC3(C)[C@]2(C(=O)CO)O1 (some centres not stated),normalised LDH release,[1],0.689
C[C@]12C=CC(=O)C=C1CCC1C2[C@@H](O)C[C@@]2(C)C1CC[C@]2(O)C(=O)CO (some centres not stated),protection,[20],55% (active)
CN[C@@H]1[C@H](OC2[C@H](O[C@H]3[C@H](O)[C@@H](O)[C@H](N=C(N)N)[C@@H](O)[C@@H]3N=C(N)N)O[C@@H](C)[C@]2(O)C=O)O[C@@H](CO)[C@H](O)[C@H]1O (some centres not stated),normalised LDH release,[1],0.965
CC(C)[C@@H]1CC[C@@H](C)C[C@H]1O,protection,[20],54% (active)
COc1ccc(C[C@H](N)C(=O)N[C@@H]2[C@@H](CO)OC(n3cnc4c(N(C)C)ncnc43)[C@@H]2O)cc1 (some centres not stated),normalised LDH release,[1],1
CC(C)CC1C(=O)N2CCC[C@H]2C2(O)O[C@](NC(=O)C3C=C4c5cccc6[nH]c(Br)c(c56)C[C@H]4N(C)C3)(C(C)C)C(=O)N12 (some centres not stated),normalised LDH release,[1],0.995
